Screening results from PubChem BioAssay.
SRC2 inh = human SRC2 (NCOA2) inhibition | HEK293 GAL4-SRC2 luciferase reporter, luminescence | 370,000 tested, 0.17% active | inhibition, % at 9 µM | AID 651957;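 active = inhibition above the mean inhibition of all tested compounds plus 3 SD, set per campaign, cut at about 52% in these data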;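 note: 0% = DMSO treated cells and 100% = cells given Gossypol at 36 µM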
SRC1 inh = inhibits human SRC1 coactivator; AID 588354; Q15788; inhibition, % at 3.6 µM; HEK293 GAL4-SRC1 luciferase reporter, luminescence; 360,000 tested, 0.12% active;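 active = inhibition above the campaign mean plus 3 SD, with each screening campaign given its own cutoff, cut at about 60% in these data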;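 note: 0% = DMSO treated cells and 100% = gossypol at 36 µM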
COUP-TFII inh = blocks human COUP-TFII nuclear receptor; AID 686940; HEK293T NGFI-A luciferase reporter, luminescence; inhibition, % at 8.6 µM; P24468; 370,000 tested, 0.7% active;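 active = inhibition above a per-plate cutoff, mean inhibition of test wells between control levels plus 3 SD, cut at about 38% in these data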;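 note: cells cotransfected with COUP-TFII expression vector driving the NGFI-A reporter; 0% = median of COUP-TF2 test wells and 100% = reporter-only cells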
Target sequence (P24468 whole entry, looked up): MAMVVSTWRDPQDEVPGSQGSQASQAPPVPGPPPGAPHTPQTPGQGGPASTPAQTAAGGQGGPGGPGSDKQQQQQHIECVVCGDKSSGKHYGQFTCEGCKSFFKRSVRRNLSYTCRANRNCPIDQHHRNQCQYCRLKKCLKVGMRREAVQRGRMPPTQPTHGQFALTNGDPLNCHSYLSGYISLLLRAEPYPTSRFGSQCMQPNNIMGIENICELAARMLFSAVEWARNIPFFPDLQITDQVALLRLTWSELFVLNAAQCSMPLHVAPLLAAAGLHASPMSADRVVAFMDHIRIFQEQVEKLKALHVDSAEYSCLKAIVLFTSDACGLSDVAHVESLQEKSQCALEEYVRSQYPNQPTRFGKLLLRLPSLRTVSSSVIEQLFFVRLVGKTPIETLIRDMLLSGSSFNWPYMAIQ
GalR3 antagonist = blocks the human galanin receptor 3 | HEK293 GalR3-CNG cAMP membrane potential fluorescence; galR3 body fused to GalR1 C-terminus | inhibition, % at 3 µM | AID 651719 | O60755 | 360,000 tested, 0.44% active;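 active = inhibition above the screen-wide average plus 3 SD, cut at about 13% in these data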;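 note: forskolin and galanin both at EC90 stimulate the cells; cAMP rise reported by CNG channel membrane potential dye signal; 0% = forskolin plus galanin with DMSO and 100% = forskolin alone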
Target sequence (O60755 1-299 limits assumed): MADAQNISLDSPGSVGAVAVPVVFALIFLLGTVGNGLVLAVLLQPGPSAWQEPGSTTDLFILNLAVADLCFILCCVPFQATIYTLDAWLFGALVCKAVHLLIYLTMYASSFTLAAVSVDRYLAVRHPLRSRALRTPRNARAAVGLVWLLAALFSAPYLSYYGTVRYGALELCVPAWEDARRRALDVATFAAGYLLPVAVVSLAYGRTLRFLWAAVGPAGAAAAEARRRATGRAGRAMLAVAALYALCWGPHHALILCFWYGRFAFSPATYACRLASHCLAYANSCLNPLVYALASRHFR
SRC3 inh = inhibits human SRC3 coactivator; inhibition, % at 3.6 µM; 360,000 tested, 0.17% active; HEK293 GAL4-SRC3 luciferase reporter, luminescence; AID 588352; Q9Y6Q9;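 active = inhibition above a per-campaign cutoff, the mean of all compounds plus 3 SD, cut at about 60% in these data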;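 note: 0% = DMSO-treated cells and 100% = gossypol-treated cells at 36 µM; higher means less SRC3-driven luciferase light from the GAL4 reporter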
LRH-1 inv ag = suppresses constitutive activity of human LRH-1; O00482; HEK293T StAR-luciferase reporter, LRH-1 transfected, 24 h; inhibition, % at 3.6 µM; 360,000 tested, 0.13% active;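 active = inhibition above the mean inhibition of all tested compounds plus 3 SD, cut at about 73% in these data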;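 note: 0% = DMSO wells and 100% = reporter-only cells lacking LRH-1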
Gal4-VP16 ctr = counter-screen for COUP-TFII antagonists: inhibitors of VP16. HEK293 Gal4-VP16 luciferase reporter, luminescence. inhibition, % at 8.5 µM. 2,500 tested, 25% active. shares compounds with COUP-TFII inh. AID 687007; in the data active = inhibition above about 13%
NR2F2 inh conf = COUP-TFII (NR2F2) inhibition, confirmation assay; shares compounds with COUP-TFII inh; HEK293 NGFI-A luciferase reporter, luminescence; inhibition, % at 8.5 µM; 2,500 tested, 45% active; AID 687008;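 active = mean inhibition over three repeats above a set limit taken from the earlier primary screen, cut at about 38% in these data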;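 note: 100% = cells given the luciferase reporter alone without the COUP-TF2 vector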
Starred values were filed as active, the others as inactive; x = not tested or not shown. Sampled rows, rich in hits. Any-hit rate of the full collection: about 1.1%.

SMILES	SRC2 inh	SRC1 inh	COUP-TFII inh	GalR3 antagonist	SRC3 inh	LRH-1 inv ag	Gal4-VP16 ctr	NR2F2 inh conf
CC(C)(C)c1ccc(C(=O)N2CCCCCC2=O)cc1	86.9*	43.9	85.8*	-1.6	50.8	57.3	80.6*	76.4*
COCC(C)n1c(C)cc(C(=O)COC(=O)c2cccn2C)c1C (stereo unspecified)	33.4	29.6	57.4*	-4.5	42.9	22.1	-42.0	50.0*
CN(C(=O)COc1ccccc1C(=O)NCCOc1ccccc1)c1ccccc1	45.9	51.1	56.4*	5.4	76.8*	49.8	-6.2	25.3
O=C(c1ccccc1[N+](=O)[O-])N1CCCC(C(=O)N2CCCCCC2)C1 (stereo unspecified)	-17.8	-4.5	-2.5	-7.2	2.4	15.2	x	x
S=C(Nc1ccc(Nc2ccccc2)cc1)Nc1ccccn1	-24.0	-20.9	39.0*	3.9	17.9	8.2	-30.2	16.1
CCCN(CCC)CCCNC(=O)c1cc2cc3ccc(OC)cc3nc2o1	-4.6	-22.6	-3.2	-4.2	-5.2	-12.7	x	x
O=S(=O)(c1ccc(-c2csc(Nc3ccc(F)cc3)n2)cc1)N1CCCC1	24.4	10.9	46.5*	1.0	-2.6	47.6	-10.6	23.9
CCc1cc(C(=O)NC2CCCc3c2cnn3-c2ccc(F)cc2F)no1 (stereo unspecified)	7.3	5.9	52.8*	-7.8	-9.0	15.2	-6.6	17.3
O=C(NC(c1ccc(-c2ccccc2)cc1)c1cnccn1)C1CCN(Cc2ccc3c(c2)OCO3)CC1 (stereo unspecified)	-9.7	7.8	-1.0	-9.0	-7.1	-10.4	x	x
CC#CC[N+](C)(C)CCCCCCCCCCCC	2.1	32.8	44.1*	0.6	34.3	54.7	7.2	26.8
CC[n+]1c(/C=C2/C=C(C)CC(C)C2)sc2ccccc21 (stereo unspecified)	-2.4	-15.1	10.4	-3.1	18.8	9.3	x	x
O=C(CN1C(=O)c2ccccc2S1(=O)=O)c1ccccc1Cl	56.6*	14.1	63.1*	-2.5	20.3	12.0	10.7	33.9
Cc1cnc(NC(=O)c2ccc3c(c2)OCCO3)s1	67.5*	8.3	45.8*	-8.4	22.3	8.4	-5.4	19.9
COc1cc(-c2cnc3c(NC(C)=O)cc(-c4ccc(N5CCN(C)CC5)cc4)cn23)cc(OC)c1OC	12.7	27.4	40.9*	-7.0	14.0	-18.1	-14.8	9.0
NC(=O)c1ccsc1NC(=O)COC(=O)Cc1cccc2ccccc12	28.9	-22.6	52.9*	104.0*	19.8	25.0	-6.3	38.6*
COc1ccc(CNC(=O)O[C@H]2CN(C(=O)OC(C)C)N(C(=O)OC(C)C)[C@@H]3CN(S(=O)(=O)c4ccc(C)cc4)C[C@]23O)cc1OC	-10.0	9.4	3.3	-6.7	17.5	-4.2	x	x
CC[n+]1c(C=C2C=C(C)OC(C)=C2)sc2ccccc21	-58.2	52.8	76.8*	-2.5	67.9*	75.6*	11.7	64.0*
CCc1c(C)nc2c(Br)cccc2c1SCCC#N	26.7	7.1	23.8	3.6	27.4	-3.0	x	x
COc1ccc(C(=O)N(C)[C@H]2C[C@H]3c4[nH]c5cccc(-c6ccccc6)c5c4CCN3C[C@H]2[C@H](C)O)cc1	15.8	x	-19.9	x	x	x	x	x
CN1C(=O)C2(C(C#N)=C(N)N(c3cc(Cl)cc(Cl)c3)C3=C2C(=O)CC(C)(C)C3)c2ccccc21 (stereo unspecified)	23.9	22.1	44.5*	-8.0	37.7	14.0	-16.8	30.2
CC(CCN1CCC(C(O)(c2ccccc2)c2ccccc2)CC1)Oc1cccc(Br)c1 (stereo unspecified)	2.3	x	18.2	x	x	x	x	x
COc1cc(C2Nc3ccc4ncccc4c3C3=C2C(=O)CC(C)(C)C3)cc(OC)c1O (stereo unspecified)	-89.5	-79.9	-46.7	-6.7	-21.6	-15.9	x	x
COC(=O)CCCNC(=O)CCc1nnc(-c2ccc(-c3ccccc3)cc2)o1	56.7*	-9.8	52.4*	-9.0	-14.2	-23.5	12.3	10.7
COC(=O)[C@]12CCCCC=C1N(CCc1ccc(OC)c(OC)c1)C(=O)[C@H](CC(=O)NCCCCc1ccccc1)C2	-26.2	x	-28.1	-6.3	x	-25.5	x	x
COc1cccc(CN(C)C(=O)c2cccc(S(=O)(=O)N3CCN(c4ccc(F)cc4)CC3)c2)c1OC	25.1	7.5	58.5*	-4.5	17.2	5.7	-1.8	38.8*
SMILES	SRC2 inh	SRC1 inh	COUP-TFII inh	GalR3 antagonist	SRC3 inh	LRH-1 inv ag	Gal4-VP16 ctr	NR2F2 inh conf
CCCOc1ccc(C(=O)Nc2cccnc2)cc1	-38.6	-95.5	-23.9	-10.8	-104.9	-97.9	x	x
CCN(CC)S(=O)(=O)c1cccc(-n2c(O)c(C=Nc3ccccc3C(=O)O)c3ccccc3c2=O)c1	36.9	11.2	46.5*	-7.5	28.7	40.9	-30.0	41.5*
CC(C)C[C@H](NC1(C(=O)NC2CCCCC2)CCCCC1)C(=O)NCCc1c[nH]c2ccccc12	x	x	12.3	x	x	x	x	x
CNc1cnc(-c2cccc(C(=O)N3CCOCC3)c2)cn1	-15.1	2.2	-2.4	-1.9	-5.7	-10.3	x	x
COc1cccc(C(C)(O)c2nc(-c3ccc(S(C)(=O)=O)cc3)cs2)c1 (stereo unspecified)	8.6	9.9	40.4*	-5.7	12.7	43.5	3.5	4.7
COc1ccc(Cn2c(=O)[nH]c3cc(C(=O)N4CCN(c5ccccc5OC)CC4)ccc3c2=O)cc1	x	22.9	x	x	11.8	13.7	x	x
C/C(CCC12CC3CC(CC(C3)C1)C2)=N\NC(N)=S	0.5	5.0	13.6	-5.3	2.7	26.3	x	x
Cc1cc(C(=O)COC(=O)c2ccc3c(c2)OCO3)c(C)n1Cc1cccs1	5.5	-55.5	7.8	-5.5	-39.6	-33.5	x	x
c1ccc(Nc2nc(NCc3ccco3)c3ccccc3n2)cc1	29.9	-51.1	53.4*	3.6	-1.6	-52.9	-13.6	26.2
CC[n+]1c(/C=C2\Sc3ccccc3N2C)ccc2cccc(C)c21	-55.8	29.4	79.5*	8.9	55.1	83.6*	13.5*	78.1*
Cc1ccc(C(=O)CN2C(=O)c3ccccc3S2(=O)=O)cc1	68.5*	48.4	73.9*	3.6	63.2*	13.4	76.8*	91.2*
O=C(NCCc1ccc(F)cc1)c1ccc2c(c1)ncn2C1CCCCC1	-37.6	x	-7.0	x	x	x	x	x
O=Cc1cn(-c2ccccc2)nc1-c1ccccc1	-28.5	-16.5	-0.4	-7.3	-36.2	-37.9	x	x
CCCCN(c1ccccc1)c1ncnc(N)c1[N+](=O)[O-]	57.0*	60.9*	51.6*	-6.5	63.4*	24.3	14.7*	30.7
Brc1ccc2nc(-c3ccc(CN4CCC5(CC4)CNc4ccccc45)cc3)c(-c3ccccc3)nc2c1	1.7	x	-5.0	-6.7	x	x	x	x
COC(=O)c1cc(-c2ccc(C(C)=O)cc2)c(=O)n2c1CCC2	-51.2	x	0.8	x	x	x	x	x
COC(=O)[C@]12C[C@H](CC(=O)NCc3ccccc3)C(=O)N(CCc3ccc(OC)c(OC)c3)C1=C[C@H](C(C)C)O[C@@H]2C1CC1	-28.2	x	7.5	x	x	x	x	x
